Binding signal data for 8 sequences are collected here from PMC8384837, “Expanding the binding specificity for RNA recognition by a PUF domain”.

Assay in all cases: yeast three-hybrid, YBZ-1, SC-Leu-His + 0.5 mM 3-AT, 4 days
Holding throughout (details): tags: N-Gal4 AD-HA kept; label: inside an RPR1-promoter hybrid RNA with tandem MS2 sites; ssRNA

One assay has as its target PUM1 PUF domain R5-DFT (Homo sapiens, UniProt Q14671 828-1176, C1007D;R1008F;Q1011T). The method in brief:
(§1)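 The interaction score is the log change in how often each variant appears, from input to selection. Frequencies came from PCR-amplified, Illumina-sequenced repeat regions of Pumilio-1 PUF domain libraries grown in strain YBZ-1 (LexA–MS2 coat fusion, HIS3 reporter) alongside matching RNA elements. Input plates were SC-Leu and selection plates were SC-Leu-His + 0.5 mM 3-AT, each for four days, and the log2 calculation used a pseudocount of 1 where a variant was absent.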

The target of another assay is PUM1 PUF domain R5-SVS (Homo sapiens, UniProt Q14671 828-1176, C1007S;R1008V;Q1011S). The method in brief: as §1
The target of a further assay is PUM1 PUF domain R1-HMR (Homo sapiens, UniProt Q14671 828-1176, S863H;R864M;Q867R). The method in brief: as §1
For a further assay, the target named is PUM1 PUF domain R4-TNQ (Homo sapiens, UniProt Q14671 828-1176, N971T;H972N). The method in brief: as §1
A further assay addresses PUM1 PUF domain R3-AKE (Homo sapiens, UniProt Q14671 828-1176, C935A;R936K;Q939E). The method in brief:
as §1

A further assay has as its target PUM1 PUF domain R5-RSC (Homo sapiens, UniProt Q14671 828-1176, C1007R;R1008S;Q1011C). The method in brief:
as §1

A further assay has as its target PUM1 PUF domain R5-SER (Homo sapiens, UniProt Q14671 828-1176, C1007S;R1008E;Q1011R). The method in brief:
as §1

The target of the next assay is PUM1 PUF domain R8-KYT (Homo sapiens, UniProt Q14671 828-1176, N1122K;Q1126T). The method in brief: as §1
The next assay has as its target PUM1 PUF domain R8-KRN (Homo sapiens, UniProt Q14671 828-1176, N1122K;Y1123R;Q1126N). The method in brief: as §1
The target of another assay is PUM1 PUF domain R5-PGY (Homo sapiens, UniProt Q14671 828-1176, C1007P;R1008G;Q1011Y). The method in brief: as §1

In the case of “GGCUAGAACUAGUGGAUCCCCCGGCGCCCGGCGGCUCGAGCCCGGGUAAGUGUGAAUAGUCUGCAUGCCGCCGGGCGCCAUGCCUGCAGGUCGACUCUAGAAAACAUG”, the figures for the binding signal with PUM1 PUF domain R5-DFT and with PUM1 PUF domain R5-SVS were 3.29 log2 enrichment (interaction score) and 3.48 log2 enrichment (interaction score), respectively.

Regarding “GGCUAGAACUAGUGGAUCCCCCGGCGCCCGGCGGCUCGAGCCCGGGUAAGUGUAAAUCGUCUGCAUGCCGCCGGGCGCCAUGCCUGCAGGUCGACUCUAGAAAACAUG”, the binding signal in the assay with PUM1 PUF domain R1-HMR is 3.35 log2 enrichment (interaction score).

Consider “GGCUAGAACUAGUGGAUCCCCCGGCGCCCGGCGGCUCGAGCCCGGGUAAGUGUAUAUAGUCUGCAUGCCGCCGGGCGCCAUGCCUGCAGGUCGACUCUAGAAAACAUG”, for which, in the assay with PUM1 PUF domain R4-TNQ, the binding signal was 4.92 log2 enrichment (interaction score).

On to “GGCUAGAACUAGUGGAUCCCCCGGCGCCCGGCGGCUCGAGCCCGGGUAAGUGUAAGUAGUCUGCAUGCCGCCGGGCGCCAUGCCUGCAGGUCGACUCUAGAAAACAUG”, for which, in the assay with PUM1 PUF domain R3-AKE, the binding signal is 2.98 log2 enrichment (interaction score).

Turning to “GGCUAGAACUAGUGGAUCCCCCGGCGCCCGGCGGCUCGAGCCCGGGUAAGUGUUAAUAGUCUGCAUGCCGCCGGGCGCCAUGCCUGCAGGUCGACUCUAGAAAACAUG”, the binding signal with PUM1 PUF domain R5-RSC is 3.18 log2 enrichment (interaction score).

For the sequence “GGCUAGAACUAGUGGAUCCCCCGGCGCCCGGCGGCUCGAGCCCGGGUAAGUGUCAAUAGUCUGCAUGCCGCCGGGCGCCAUGCCUGCAGGUCGACUCUAGAAAACAUG”, the binding signal was 3.79 log2 enrichment (interaction score) with PUM1 PUF domain R5-SER and 3.02 log2 enrichment (interaction score) with PUM1 PUF domain R5-RSC.

On to “GGCUAGAACUAGUGGAUCCCCCGGCGCCCGGCGGCUCGAGCCCGGGUAAGUGUAAAUAGUCUGCAUGCCGCCGGGCGCCAUGCCUGCAGGUCGACUCUAGAAAACAUG”, for which the binding signal was 2.68 log2 enrichment (interaction score) with PUM1 PUF domain R8-KYT, 2.98 log2 enrichment (interaction score) in the assay with PUM1 PUF domain R8-KRN and 4.47 log2 enrichment (interaction score) with PUM1 PUF domain R5-PGY.

For the sequence “GGCUAGAACUAGUGGAUCCCCCGGCGCCCGGCGGCUCGAGCCCGGGUAAGCGUAAAUAGUCUGCAUGCCGCCGGGCGCCAUGCCUGCAGGUCGACUCUAGAAAACAUG”, the binding signal in the assay with PUM1 PUF domain R8-KYT is 2.81 log2 enrichment (interaction score).
